According to PubChem BioAssay (EPA / NIEHS):
Several values for one entry are separate records, joined by “and”; a condition that tells them apart may be missing. Equal values may be shown once. Results filed as inconclusive are left out. Where a structure was tested more than once in an assay, its records may differ in their call. Activity calls are given as the source filed them. The calls were made as follows: active = hit-call score of the fitted dose curve at least 0.9, where 1 is the maximum; inconclusive = response in the unintended direction; inactive = score below 0.9.

Experiments:
[1] = ATG_XTT_Cytotoxicity: Cytotoxicity Assessment in the Attagene TRANS-FACTORIAL HepG2 Assay (AID 2283584);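 as to AC50: XTT signal for cell number as viability in transfected HepG2 cells; cells exposed to compound for 24 h before reading; active means loss of viability signal versus DMSO baseline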
Outline: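 HepG2 cells transiently transfected with GAL4-UAS multiple reporter units, dosed 24 h; cytotoxicity read by XTT as loss of signal versus DMSO baseline.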

[2] = TOX21_p53_BLA_p2_viability: Viability Assessment in the Tox21 HCT-116 p53 Agonism Beta-lactamase Assay, Phase 2 (AID 2283591);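 also: actives lower the ATP signal meaning cytotoxicity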
Outline: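 HCT116 p53-bla cells, 4000/well, dosed after 5 h plating (217-fold dilution of DMSO stocks) and incubated 16 h at 37C. Viability taken as cellular ATP by CellTiter-Glo luminescence after 30 min RT; signal loss marks cytotoxicity.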

[3] = molecular target: Cellular tumor antigen p53 (Homo sapiens) (UniProt P04637); experiment: TOX21_p53_BLA_p2_ratio: Tox21 HCT-116 p53 Agonism Beta-lactamase Assay, Ratio, Phase 2 (AID 2283592)
Sequence of Cellular tumor antigen p53 (Homo sapiens) (P04637 whole entry, looked up): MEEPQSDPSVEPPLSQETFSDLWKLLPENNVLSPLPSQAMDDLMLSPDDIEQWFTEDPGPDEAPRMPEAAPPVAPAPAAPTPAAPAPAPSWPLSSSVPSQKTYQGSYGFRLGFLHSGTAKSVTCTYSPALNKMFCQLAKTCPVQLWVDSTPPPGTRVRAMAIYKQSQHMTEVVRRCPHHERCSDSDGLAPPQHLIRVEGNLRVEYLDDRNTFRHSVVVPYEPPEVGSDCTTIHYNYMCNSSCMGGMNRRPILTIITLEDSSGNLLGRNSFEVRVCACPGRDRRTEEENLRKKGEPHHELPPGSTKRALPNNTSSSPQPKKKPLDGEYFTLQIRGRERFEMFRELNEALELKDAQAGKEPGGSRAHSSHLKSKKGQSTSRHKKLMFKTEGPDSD
Outline: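 First, HCT116 reporter cells settle for 5 h at 37C. Next, DMSO compound solutions are pinned in (217-fold dilution) and left 16 h. Finally, CCF4-AM substrate is loaded 2 h at room temperature and the 460/530 nm ratio read.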

[4] = TOX21_p53_BLA_p3_viability: Viability Assessment in the Tox21 HCT-116 p53 Agonism Beta-lactamase Assay, Phase 3 (AID 2283593);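 also: cells exposed to compound for 16 h before reading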
Outline: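 HCT116 cells, 4000/well, dosed 5 h after plating by pin transfer (217-fold dilution from DMSO stock) and incubated 16 h at 37C, 5% CO2. Viability read as ATP luminescence with CellTiter-Glo after 30 min at room temperature.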

[5] = molecular target: Cellular tumor antigen p53 (Homo sapiens) (UniProt P04637); experiment: TOX21_p53_BLA_p3_ratio: Tox21 HCT-116 p53 Agonism Beta-lactamase Assay, Ratio, Phase 3 (AID 2283596)
Outline: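 Cells were seeded at 4000/well, rested 5 h at 37C, then dosed with DMSO compound solutions (217-fold dilution) for 16 h. CCF4-AM substrate was loaded for 2 h at room temperature, and the 460/530 nm emission ratio was fitted for gain of signal versus DMSO.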

[6] = TOX21_p53_BLA_p4_viability: Viability Assessment in the Tox21 HCT-116 p53 Agonism Beta-lactamase Assay, Phase 4 (AID 2283597);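 also: hits lower the luminescence signal meaning cytotoxicity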
Outline: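 4000 HCT116 cells per well; 5 h attachment; compounds from DMSO, 217-fold dilution; 16 h at 37C. Then CCF4-AM, 2 h RT, followed by CellTiter-Glo, 30 min RT, luminescence. Decrease = cytotoxicity.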

[7] = molecular target: Cellular tumor antigen p53 (Homo sapiens) (UniProt P04637); experiment: TOX21_p53_BLA_p5_ratio: Tox21 HCT-116 p53 Agonism Beta-lactamase Assay, Ratio, Phase 5 (AID 2283599)
Outline: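 HCT-116 p53-bla cells (4000/well) plated 5 h, dosed with compound (217-fold DMSO dilution) for 16 h at 37 C; CCF4-AM substrate 2 h at room temperature. Activity is the 460/530 nm emission ratio (405 nm excitation), fitted in gain-of-signal direction versus DMSO.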

[8] = TOX21_p53_BLA_p5_viability: Viability Assessment in the Tox21 HCT-116 p53 Agonism Beta-lactamase Assay, Phase 5 (AID 2283600)
Outline: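 Decreased CellTiter-Glo luminescence denotes lost viability. Exposure: 16 h at 37C, 5% CO2, with compounds from DMSO stocks diluted 217-fold in wells of 4000 cells.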

[9] = molecular target: Cellular tumor antigen p53 (Homo sapiens) (UniProt P04637); experiment: TOX21_p53_BLA_p4_ratio: Tox21 HCT-116 p53 Agonism Beta-lactamase Assay, Ratio, Phase 4 (AID 2283601)
Outline: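 HCT-116 p53 beta-lactamase reporter cells (4000/well) preincubated 5 h, then compound (217-fold dilution of DMSO stock) for 16 h at 37C. CCF4-AM substrate added 2 h at room temperature; 460/530 nm emission ratio fitted upward versus DMSO.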

[10] = Tanguay_ZF_120hpf_MORT_legacy: (Legacy) Oregon State University Tanguay Lab 120 Hour Post-fertilization zebrafish Assay for Mortality (AID 2283633);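 as to AC50: fitted as increase in binary mortality versus DMSO negative control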
Outline: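 Dechorionated Tropical 5D wild-type zebrafish embryos, one per well from 6 hpf, static exposure in 0.64% DMSO at 28C until 120 hpf. Mortality scored as binary by brightfield microscopy at 24 and 120 hpf.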

[11] = Tanguay_ZF_120hpf_YSE_legacy: (Legacy) Oregon State University Tanguay Lab 120 Hour Post-fertilization zebrafish Assay for Yolk Sac Edema (AID 2283634);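 as to AC50: actives raise the incidence of yolk sac edema above the DMSO baseline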
Outline: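 Dechorionated Tropical 5D wild-type zebrafish embryos were exposed statically, one per well, from 6 to 120 hpf at 28C in 0.64% DMSO. Yolk sac edema was scored present/absent by brightfield at 120 hpf, and dead embryos were excluded.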

[12] = Tanguay_ZF_120hpf_AXIS_legacy: (Legacy) Oregon State University Tanguay Lab 120 Hour Post-fertilization zebrafish Assay for Body Axis Malformation (AID 2283635);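 as to AC50: potency for an increased fraction of larvae scored with body axis malformation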
Outline: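 Dechorionated wild-type Tropical 5D zebrafish embryos, one per well, statically exposed from 6 hpf to 120 hpf at 28C in 0.64% DMSO final. Body axis malformation scored present/absent by brightfield microscopy at 120 hpf; dead embryos excluded.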

[13] = Tanguay_ZF_120hpf_SNOU_legacy: (Legacy) Oregon State University Tanguay Lab 120 Hour Post-fertilization zebrafish Assay for Snout Malformation (AID 2283637)
Outline: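 Binary brightfield scoring of snout malformation at 120 hpf. Dechorionated 5D wild-type embryos, one per well, static exposure from 6 hpf at 28C, sealed and dark; final DMSO 0.64% (vol/vol), DMSO as baseline; 5uM trimethyltin chloride positive control.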

[14] = Tanguay_ZF_120hpf_JAW_legacy: (Legacy) Oregon State University Tanguay Lab 120 Hour Post-fertilization zebrafish Assay for Jaw Malformation (AID 2283638);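 as to AC50: active means more embryos with jaw malformation than DMSO controls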
Outline: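 Dechorionated Tropical 5D wild-type zebrafish embryos, one per well, exposed statically from 6 hpf to 120 hpf at 28C in 0.64% DMSO. Jaw malformation was scored by brightfield microscopy as present or absent. It was not scored in dead embryos.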

[15] = Tanguay_ZF_120hpf_OTIC_legacy: (Legacy) Oregon State University Tanguay Lab 120 Hour Post-fertilization zebrafish Assay for Otic Vesicle Malformation (AID 2283639)
Outline: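 Wild-type zebrafish larvae, whole-embryo exposure from early stage to 120 hpf at 28C. Binary brightfield scoring of otic vesicle morphology, fitted in the positive direction against the DMSO baseline.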

[16] = Tanguay_ZF_120hpf_PE_legacy: (Legacy) Oregon State University Tanguay Lab 120 Hour Post-fertilization zebrafish Assay for Pericardial Edema (AID 2283640);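 as to AC50: potency for increased incidence of pericardial edema versus DMSO baseline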
Outline: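 Tropical 5D wild-type zebrafish embryos were statically exposed until 120 hpf at 28C, with 0.64% DMSO final. Pericardial edema was scored by brightfield as present or absent; endpoints were not scored in dead embryos.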

[17] = Tanguay_ZF_120hpf_BRAI_legacy: (Legacy) Oregon State University Tanguay Lab 120 Hour Post-fertilization zebrafish Assay for Brain Malformation (AID 2283641)
Outline: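 Tropical 5D wild-type zebrafish embryos exposed statically until 120 hpf at 28C, 0.64% DMSO final, sealed and dark. Brain malformation scored present/absent by brightfield at 120 hpf; dead embryos excluded. Trimethyltin chloride 5uM positive control.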

[18] = Tanguay_ZF_120hpf_SOMI_legacy: (Legacy) Oregon State University Tanguay Lab 120 Hour Post-fertilization zebrafish Assay for Somite Malformation (AID 2283647)
Outline: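 Dechorionated Tropical 5D wild-type zebrafish embryos, one per well from 6 hpf, statically exposed at 28C to 120 hpf in 0.64% DMSO; somite malformation scored present/absent by brightfield; trimethyltin 5 uM positive control; dead embryos not scored.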

[19] = Tanguay_ZF_120hpf_PFIN_legacy: (Legacy) Oregon State University Tanguay Lab 120 Hour Post-fertilization zebrafish Assay for Pectoral Fin Malformation (AID 2283648);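 also: each larva judged yes or no for fin defect by brightfield with dead larvae skipped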
Outline: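 Binary pectoral fin malformation call at 120 hpf by brightfield microscopy; 5D wild-type zebrafish, chorion removed at 4 hpf, one embryo per well from 6 hpf, static exposure at 28C; DMSO (0.64% final) as baseline.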

[20] = Tanguay_ZF_120hpf_EYE_legacy: (Legacy) Oregon State University Tanguay Lab 120 Hour Post-fertilization zebrafish Assay for Eye Malformation (AID 2283636);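 also: binary presence or absence of eye malformation scored by brightfield in 120 hpf larvae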
Outline: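 5D wild-type embryos, pronase-dechorionated at 4 hpf; static exposure 6–120 hpf, 28C, dark; DMSO 0.64% final; 5uM trimethyltin chloride positive control. Binary eye-defect scoring at 120 hpf; dead embryos not scored.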

Measured: AC50

CCCCCCCCCCCC[N+](C)(C)C
active: [2] 85.2 µM and 79.6 µM and 73.5 µM | [3] 14.7 µM and 14.2 µM and 14.1 µM | [4] 85.3 µM | [5] 21 µM and 16 µM and 46.1 µM | [6] 83.2 µM and 46 µM and 46.1 µM | [7] 33.3 µM | [9] 37.4 µM and 17.3 µM and 46.4 µM
inactive: [1] | [4] | [7] | [8] | [10] | [11] | [12] | [13] | [14] | [15] | [16] | [17] | [18] | [19]

Cc1oc2c(NC(=O)c3c(Cl)cccc3Cl)cccc2c1C(C)(C)O
inactive: [1] | [2] | [3] | [4] | [5] | [6] | [7] | [8] | [11] | [12] | [20] | [13] | [14] | [15] | [16] | [17] | [18] | [19]
active: [10] 26 µM

CC(=O)N1CCN(c2ccc(OC[C@H]3CO[C@](Cn4ccnc4)(c4ccc(Cl)cc4Cl)O3)cc2)CC1
active: [2] 56.7 µM | [4] 46.1 µM | [5] 58.3 µM | [6] 58.7 µM | [7] 46.1 µM | [8] 64.4 µM | [9] 44.3 µM
inactive: [1] | [2] | [3] | [4] | [5] | [6] | [7] | [8] | [9] | [10] | [11] | [12] | [13] | [15] | [16] | [18]

CCCCCc1ccc(N)cc1
inactive: [1] | [2] | [3] | [4] | [5] | [6] | [8] | [9] | [10] | [11] | [12] | [13] | [15] | [16] | [17] | [19]

OCCO
inactive: [1] | [2] | [3] | [4] | [5] | [6] | [7] | [8] | [9] | [10] | [11] | [12] | [20] | [13] | [14] | [16] | [17] | [19]

O=c1c(-c2ccc(O)cc2)coc2cc(O)cc(O)c12
inactive: [1] | [2] | [3] | [4] | [5] | [6] | [7] | [8] | [9] | [11] | [12] | [20] | [13] | [14] | [15] | [16] | [17] | [18] | [19]
active: [3] 18 µM | [10] 26.1 µM

CCCCCCCCCC(=O)O
inactive: [1] | [2] | [3] | [4] | [5] | [6] | [7] | [8] | [9] | [10] | [11] | [12] | [20] | [13] | [14] | [16] | [17] | [18] | [19]

O=C(Nc1ccc(Cl)cc1)Nc1ccc(Cl)c(Cl)c1
inactive: [1] | [2] | [4] | [6] | [7] | [8] | [10] | [11] | [12] | [13] | [14] | [15] | [16] | [17] | [18] | [19]
active: [3] 3.12 µM and 5.23 µM and 3.82 µM | [5] 5.76 µM and 4.62 µM and 6.38 µM | [7] 6.25 µM and 12.1 µM | [9] 4.01 µM and 4.85 µM and 6.48 µM

CCCCOC(=O)c1ccc(O)cc1
active: [11] 51.7 µM | [12] 45.1 µM | [20] 41.1 µM | [13] 24.9 µM | [14] 29.5 µM | [15] 46.5 µM | [16] 35.5 µM | [17] 11.1 µM | [18] 63.7 µM | [19] 46.5 µM
inactive: [1] | [2] | [3] | [4] | [5] | [6] | [7] | [8] | [9] | [10]

O=C1CCC(C2CCCCC2)CC1
inactive: [1] | [2] | [3] | [4] | [5] | [6] | [7] | [8] | [9] | [10] | [11] | [12] | [20] | [13] | [14] | [15] | [16] | [17] | [19]

CN(C)c1ccc(C(=C2C=CC(=[N+](C)C)C=C2)c2ccc(N(C)C)cc2)cc1
active: [1] 12.3 µM | [2] 23.6 µM and 19.1 µM and 23 µM | [3] 33.6 µM and 32.8 µM and 7.06 µM | [4] 56.6 µM and 17.3 µM and 20.4 µM | [5] 9.02 µM and 31.5 µM and 8.23 µM | [6] 28.8 µM and 20.6 µM and 14.3 µM | [7] 47.3 µM and 34 µM and 25.4 µM | [8] 46.1 µM and 27 µM and 14.5 µM | [9] 52.5 µM and 51.7 µM and 30.8 µM | [10] 0.577 µM
inactive: [12] | [19]

COc1cc(C(=O)NC2CCN(C)CC2)ccc1Nc1ncc2c(n1)N(C1CCCC1)CC(F)(F)C(=O)N2C
inactive: [1] | [11] | [15] | [18] | [19]
active: [2] 47.4 µM | [3] 0.00393 µM | [4] 55.2 µM | [5] 70.1 µM | [6] 42.9 µM | [7] 0.00396 µM | [8] 68.8 µM | [9] 0.00404 µM | [10] 24.4 µM | [12] 9.69 µM | [20] 10.1 µM | [13] 10.1 µM | [14] 34.6 µM | [16] 35.6 µM | [17] 12.3 µM
